Data as given in PubChem BioAssay AID1578 (Sanford-Burnham Center for Chemical Genomics, 2009).
Where “and” joins values, the source holds several entries; their conditions need not be identical. Equal values may be shown once. Screen size: about 290,000 compounds; about 3,000 (1%) were called active. The sample holds actives, similar compounds and a random draw of the others, so the mix is not that of the screen. Cut-off read from the data, not from the text of the source: active = inhibition mostly above about 36% (no sharp cut-off); inactive = mostly below about 34%.

Experiment: inhibition of NOD1-driven NF-kB reporter – cell-based, luminescence, uHTS, primary screen (AID 1578);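 note: HEK-293T reporter cells stimulated with the NOD1 agonist gamma-tri-DAP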
Settings: NOD1-driven NF-kB luciferase reporter cells, at 4 µM, hits give high values

SMILES	inhibition
Cc1cccnc1Nc1ncnc(N)c1[N+](=O)[O-]	-32% (inactive)
O=C(CSCc1cnn(-c2ccccc2)c1-n1cccc1)NCc1cccnc1	60.7% (active)
Cc1ccc(-c2nc(N3CCOCC3)sc2C(=O)N2CCOCC2)cc1	-12.2% (inactive)
CCc1ccc2[nH]c(=O)c(CN(CCCN3CCOCC3)C(=O)Nc3ccc(Cl)cc3)cc2c1	-9.8% (inactive)
COc1ccc(C(=O)C(CN2CCCC2)c2ccccc2)cc1 (centres undefined)	78.7% (active)
O=S(=O)(NC1CCCCC1)c1cccc(-c2nnc(-c3ccccc3)o2)c1	8.5% (inactive)
O=C(Cc1cccs1)NCCSc1c(-c2ccc(Cl)cc2)[nH]c2ccccc12	30.7% (inactive)
O=C(CCl)N(C1CCCC1)C1CCS(=O)(=O)C1 (centres undefined)	35.5% (inactive)
Cc1ccc(S(=O)(=O)CNC(=O)c2ccccc2)cc1	-6.8% (inactive)
Cc1nc(-c2ccccc2)sc1C1(C)CC(c2c(Cl)cccc2Cl)=NO1 (centres undefined)	10.1% (inactive)
COc1cc(/C=N/O)ccc1OCc1ccc(Cl)cc1	-6.6% (inactive)
Cc1ccc(/C=C2/SC(=Nc3ccc(F)cc3)NC2=O)s1	-8.8% (inactive)
CCCCCc1c(C)c(C#N)c2nc3ccccc3n2c1-n1ccnc1C	15.8% (inactive)
FC(F)(F)c1cnc(NNC(=S)Nc2ccc(Cl)cc2)c(Cl)c1	104% (active)
Cc1ccc(C(C)C)c(OC/C(O)=C(\C#N)c2nc3ccccc3[nH]2)c1	36.3% (active)
Cc1cccc(Cc2cnc(N3C(=N)SC(c4ccccc4)C3=O)s2)c1 (centres undefined)	95.5% (active)
CSc1nncc(-c2ccc(F)cc2)n1	12.5% (inactive)
Clc1ccc(-c2nnc(C3CC3)o2)cc1	-15.4% (inactive)
COc1ccc(-c2nc(CN3CCN(c4cc(C)nc(C)c4)CC3)c(C)o2)c2ccccc12	-23.4% (inactive)
O=C(CCCC1=NS(=O)(=O)c2ccccc2N1)Nc1ccccc1	-7.6% (inactive)
Cc1ccc(C(=O)N2CCOCC2)cc1S(=O)(=O)N1CCCCC1	-11.7% (inactive)
COc1ccc2ccccc2c1CNCc1ccc(C)cc1	-32.1% (inactive)
CCn1c(Cc2ccc(OC)cc2)nnc1SCc1nc2ccccc2c(=O)[nH]1	-38.1% (inactive)

SMILES	inhibition
O=C(O)c1ccc(NS(=O)(=O)c2cccc(S(=O)(=O)c3ccc(Cl)c(Cl)c3)c2)cc1	-30.6% (inactive)
N#Cc1c(Cl)nc(SCc2ccccc2)nc1-c1ccccc1	32.4% (inactive)
Cn1c(Oc2ccc(Cl)cc2)c(C=O)c2ccccc21	22.8% (inactive)
CCn1cc([N+](=O)[O-])c(C(=O)Nc2nc(-c3ccc(C)c(C)c3)c(C)s2)n1	-63.4% (inactive)
CC(C)C(=O)Nc1ccc(Cl)cc1-c1nc2ccccc2[nH]c1=O	34.6% (inactive)
CC(=O)N1CCc2cc(S(=O)(=O)NCC(=O)NCc3ccc(F)cc3)ccc21	-8% (inactive)
Cc1ccc(/C=N/N2CCN(C3c4ccccc4-c4ccccc43)CC2)s1	0.2% (inactive)
CCOC(=O)c1[nH]c(C)c(C(=O)OCC)c1C	-5.4% (inactive)
CCC(=O)NC(=S)Nc1cccc(Cl)c1N1CCCC1	55.9% (active)
CCC/C(C)=C/c1ccc(CC)cn1	12.7% (inactive)
Cc1ccc(NC(=O)c2sc3ccccc3c2Cl)nc1	-21.7% (inactive)
COc1ccc([N+](=O)[O-])cc1NC(=O)CSc1ccc2ccccc2c1	41.3% (inactive)
Cc1nn(CC(=O)N2CCN(C)CC2)c(=O)c2c1sc1ccccc12	-7.7% (inactive)
COc1cc(C(=O)Nc2sc(C)c(C)c2C(=O)O)cc(OC)c1OC	-18.1% (inactive)
COc1cccc(CNC(=O)Cn2cccc2)c1	18.5% (inactive)
Cc1ccc(-n2nc(-c3ccccc3)cc2Nc2ccccc2N)cc1	-9.6% (inactive)
O=C(O)c1ccc2c(c1)ncn2C1CCCCC1	-10.3% (inactive)
O=C(O)c1ccc(NCc2cccnc2)c([N+](=O)[O-])c1	-17.4% (inactive)
COc1cccc(OCC(O)CN2CCN(c3ccccc3)CC2)c1 (centres undefined)	2.2% (inactive) and -2.1% (inactive)
Cc1cc(=O)oc2c(C)c(OCC(=O)NCCCn3ccnc3)ccc12	1.8% (inactive)
CCOC(=O)CN1C(=O)S/C(=C\c2ccc3c(c2)OCO3)C1=O	16.9% (inactive)
CCOC(=O)C1=C(SCC)c2cc3c(n2C1=O)CCCC3	-36.8% (inactive)
CCOC(=O)c1ccc(NC(=O)CN2CCc3ccccc3C2)cc1	-2.1% (inactive)

SMILES	inhibition
O=C(NC(=O)N1CCCCC1)c1ccccc1	-30.9% (inactive)
CN(C(=O)Nc1ccc(Cl)cc1)c1c2c(nn1C)CCCC2	-14.8% (inactive)
CCOC(=O)CSc1nc(-c2ccccc2)nc2ccc(F)cc12	-21.7% (inactive)
O=c1[nH]c(C2CCN(S(=O)(=O)c3ccc(C(F)(F)F)cc3)CC2)nc2c1nnn2Cc1ccccc1	-8.3% (inactive)
CN1CCC(N(C)S(=O)(=O)c2ccc(NC(=O)COc3ccc(F)cc3Cl)cc2)CC1	-16.5% (inactive)
COc1ccc(NC(=O)N2CCC(O)(c3cccnc3)CC2)c(OC)c1	15.9% (inactive)
Cn1cc(Br)c(C(=O)n2cc(Br)cn2)n1	-7.4% (inactive)
CC(=O)c1c(C)nc(-c2ccccc2)nc1NC(=O)C(C)C	-18% (inactive)
O=C(NC(CC(=O)N1CCN(c2ccc([N+](=O)[O-])cc2)CC1)c1ccccc1)c1ccccc1Cl (centres undefined)	-5.6% (inactive)
O=[N+]([O-])c1cc([N+](=O)[O-])c(Oc2ccc(Cl)c3cccnc23)cc1NN1CCCCC1	44.7% (active)
Cc1cccc(C(=O)Nc2nnc(S(=O)(=O)N3CCC(C)CC3)s2)c1	21.6% (inactive)
Cc1csc(NC(=O)c2cn3ccccc3n2)n1	53.2% (active)
C[n+]1c2n(c3ccccc31)N=C(c1ccccc1)CS2	5% (inactive) and 22.1% (inactive)
CC1(C)CC(=O)C2=C(C1)OC(N)=C(C#N)[C@@]21C(=O)N(CC(N)=O)c2ccccc21	-14.4% (inactive)
Fc1ccc(CSc2ncnc3nc[nH]c23)cc1	-14.8% (inactive)
O=C(O)C(Cc1ccccc1)N1C(=O)/C(=C/c2cccs2)SC1=S (centres undefined)	3% (inactive)
CS(=O)(=O)c1nc(-c2ccc(F)cc2)cc(C(F)(F)F)n1	103% (active)
O=c1cc(N2CCN(c3ccccc3)CC2)[nH]c(=O)n1-c1ccccc1	-19.3% (inactive)
CC(C)Nc1nc(Cl)nc(N(C#N)CN2C(=O)c3ccccc3S2(=O)=O)n1	-4.8% (inactive)
COC(=O)c1ccc2c(c1)C(C)(C)C(/C=C/c1ccc(OC)c(OC)c1OC)=[N+]2C	-8.7% (inactive)
Nc1nc(Cl)cc(N2CCC(c3cc(-c4ccc(Cl)cc4Cl)n[nH]3)CC2)n1	34.5% (inactive)
O=C(Nc1ccc(S(=O)(=O)Nc2nccs2)cc1)c1ccc(N2C(=O)c3ccccc3C2=O)cc1	-25.2% (inactive)
N#Cc1cc(NCC2CCCO2)c([N+](=O)[O-])cc1C#N (centres undefined)	-23.8% (inactive)

SMILES	inhibition
COC(=O)Cc1ccc(NC(=S)NCc2ccccc2OC)cc1	-14.6% (inactive)
Cc1sc2ncnc(NCc3ccco3)c2c1C	-21.2% (inactive)
CCN(CC)C(=O)CSc1n[nH]c(=S)n1N	-12.5% (inactive)
Cc1ccc(-c2nnc(OCc3cccnc3)c3ccccc23)cc1	-11.3% (inactive)
CCOc1cccc(N2C(=O)CC(NCc3ccc(S(N)(=O)=O)cc3)C2=O)c1 (centres undefined)	-9.2% (inactive)
COc1c(C)cc(C(=O)C2CCCN(S(=O)(=O)c3c(C)noc3C)C2)cc1C (centres undefined)	48.6% (active)
Cn1c(CNC(=O)c2ccc(F)cc2)cc2ccccc21	-17.9% (inactive)
CN(C)c1ccc(/C=C/c2ccc3ccccc3[n+]2C)cc1	43.8% (inactive)
c1ccc2oc(C3=NNC(=NC4CC4)SC3)cc2c1	86.6% (active)
O=C(Nc1ccccc1)c1ccc(CN2CCc3ccccc3C2)cc1	37.2% (inactive)
CCOc1cccc(=O)c2c(C)n(-c3ccc(C(=O)O)cc3)c(C)c12	-22.7% (inactive)
CC1CCc2cc(F)ccc2N1C(=O)CSc1nnc2c(n1)[nH]c1ccc(F)cc12 (centres undefined)	25.7% (inactive)
O=C(NCc1ccco1)C(c1ccccc1F)N(CC1CCCO1)C(=O)Cn1nnc2ccccc21 (centres undefined)	-7% (inactive)
O=C(O)c1ccc(COc2ccc3c(c2)CCC3)cc1	-2.9% (inactive)
CCOC(=O)C1CCN(Cc2cc(C(C)C)c(O)c(C(C)C)c2)CC1	-13.9% (inactive)
O=C(COc1ccc(Cl)cc1)N1CCN(C(=O)c2ccccc2F)CC1	27.3% (inactive)
O=C(NC1CC1)c1ccc(-c2nc3ccccc3s2)s1	70.1% (active)
COc1ccc(OCCOc2ccccc2[N+](=O)[O-])cc1	-19.1% (inactive)
Cc1oc(-c2ccccc2Cl)nc1CN1CCCCC1CO (centres undefined)	-13.9% (inactive)
O=C(c1ccc(F)cc1)N1CCN(C2=NS(=O)(=O)c3ccccc32)CC1	-41.6% (inactive)
